# Experimental data: the supplement of paper PMC8728848
# Only a selection was taken, and the strongest signals are over-represented in it overall.
# Columns and labels:
# Test in all cases: glycan array binding signal (z-score within array); higher = stronger binding
# Details in all cases: glycan notation: IUPAC condensed, linker removed
# [1] = system: GlcNAc(a1-4)Gal(b1-4)GalNAc
# How it was run: (§1)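 The binding signal is a Z-score computed within each array. Data were drawn from 3228 arrays in the Consortium for Functional Glycomics database, restricted to those with a known protein sequence. Scores were averaged over arrays of the same protein sequence at different concentrations or buffers, and over linkers, and negative values can be taken as non-binding.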
# [2] = system: GlcNAc(b1-2)Man(a1-3)[GlcNAc(b1-2)Man(a1-6)]Man(b1-4)GlcNAc(b1-4)[Fuc(a1-6)]GlcNAc
# How it was run: as §1
# [3] = system: GlcNAc(a1-3)Gal(b1-4)GlcNAc
# How it was run: as §1
# [4] = system: GlcNAc(a1-4)Gal(b1-4)GlcNAc(b1-3)Gal(b1-4)GlcNAc
# How it was run: as §1
# [5] = system: GlcNAc(a1-4)Gal(b1-4)GlcNAc(b1-3)Gal(b1-4)[Fuc(a1-3)]GlcNAc(b1-3)Gal(b1-4)[Fuc(a1-3)]GlcNAc
# How it was run: as §1
# [6] = system: GlcNAc(b1-2)[GlcNAc(b1-4)]Man(a1-3)[GlcNAc(b1-2)Man(a1-6)]Man(b1-4)GlcNAc(b1-4)GlcNAc
# How it was run: as §1
# [7] = system: GlcNAc(b1-2)Gal(b1-3)GalNAc
# How it was run: as §1
# [8] = system: GlcNAc(b1-2)[GlcNAc(b1-4)]Man(a1-3)[GlcNAc(b1-4)][GlcNAc(b1-2)[GlcNAc(b1-6)]Man(a1-6)]Man(b1-4)GlcNAc(b1-4)GlcNAc
# How it was run: as §1
# [9] = system: GlcNAc(b1-2)Man(a1-3)[GlcNAc(b1-4)][GlcNAc(b1-2)Man(a1-6)]Man(b1-4)GlcNAc(b1-4)[Fuc(a1-6)]GlcNAc
# How it was run: as §1
# [10] = system: GlcNAc(b1-2)Man(a1-3)[GlcNAc(b1-2)Man(a1-6)]Man(b1-4)GlcNAc(b1-4)GlcNAc
# How it was run: as §1
substance,measurement,setting,value
Epa22,glycan array binding signal (z-score),[1],-0.638
same,glycan array binding signal (z-score),[2],-0.14
"GspB (Streptococcus gordonii), Q939N5",glycan array binding signal (z-score),[3],2.63
"BambL (Burhholderia ambifaria), Q0B4G1",glycan array binding signal (z-score),[3],-0.316
same,glycan array binding signal (z-score),[4],-0.278
same,glycan array binding signal (z-score),[5],0.185
same,glycan array binding signal (z-score),[2],0.071
same,glycan array binding signal (z-score),[6],-0.291
"Wza (Escherichia coli), P0A930",glycan array binding signal (z-score),[5],3.13
"SiiE (Salmonella typhimurium), A0A0H3NVH0",glycan array binding signal (z-score),[7],0.158
same,glycan array binding signal (z-score),[8],-1.05
LcI (Legionella pneumophila),glycan array binding signal (z-score),[9],-0.447
same,glycan array binding signal (z-score),[8],-0.477
AgI/IIC123-GFP (Streptococcus mutans),glycan array binding signal (z-score),[10],-0.346
AgI/II Vhelical-GFP (Streptococcus mutans),glycan array binding signal (z-score),[4],1.06
same,glycan array binding signal (z-score),[6],-0.187
